# According to PubChem BioAssay (Tox21):
# The source made the active and inactive calls. A call without a number means that no potency is given here. Calls follow the shape of the full dose curve.
# Biological target: Acetylcholinesterase (Homo sapiens) (UniProt P22303)
# Assay: Acetylcholinesterase (AChE) small molecule antagonists: enzyme-based qHTS assay with human liver microsomes (AID 1347399); also: nearly all actives have a fitted effect of over 60% in size
# Conditions: Potency: qHTS inhibition; outcome: qHTS inhibition; series mostly up to 115 µM
# Excerpt: National Center for Advancing Translational Sciences [NCATS]
# Division of Preclinical Innovation [DPI]
# U.S. Environmental Protection Agency [EPA]
# National Institutes of Environmental Health Sciences [NIEHS]
# National Toxicology Program [NTP]
# U.S. Food and Drug Administration [FDA]
# Acetylcholinesterase (AChE) is the primary cholinesterase in the body that hydrolyzes a key neurotransmitter, acetylcholine. Inhibition of AChE activity can lead to neurotoxicity. The known inhibitors include organophosphorous pesticides (OP), chemical warfare agents, drugs, and various phytochemicals. Some compounds like OP compounds may need metabolic activation to be active AChE inhibitors. The cytochrome P450 (CYP) superfamily in the human microsomes is responsible for the metabolism of various endogenous and exogenous compounds.
# An enzyme-based assay with the recombinant human AChE, human liver microsomes and Amplite Colormetric acetylcholinesterase assay kit (AAT Bioquest, Sunnyvale, CA) was used to evaluate compounds in the Tox21 10K library that need metabolic activation for AChE inhibition. The assay uses 5, 5-dithiobis-(2-nitrobenzoic acid) (DTNB) to quantify the thiocholine produced from the hydrolysis of acetylthiocholine by AChE.
# Tox21 Assay Protocol Summary:
# For the enzyme-based AChE assay with microsomes addition, a mixture of human AChE (50 mU/mL) and human liver microsomes (0.25 mg/mL, final concentration) in 3 uL/well was dispensed into black, clear-bottom 1536-well plates using a Multidrop Combi dispenser (Thermo Scientific, MA). Then, 23 nL of compound or DMSO (vehicle control) was transferred into the assay plates by a Pintool Station (Wako Automation, CA). Following compound addition, 1 uL of NADPH (0.25 mg/mL, final concentration) was transferred to the assay plate by a Flying Reagent Dispenser (Beckman Coulter, CA). The plates were incubated for 30 min at 37 C and 5% CO2, followed by the addition of 4 uL of colorimetric detection cocktail solution (DTNB, acetylthiocholine) into each well using a Flying Reagent Dispenser (Beckman Coulter, CA) and then 10 min incubation at room temperature.
# Acetylcholinesterase (Homo sapiens), sequence (P22303 whole entry, looked up): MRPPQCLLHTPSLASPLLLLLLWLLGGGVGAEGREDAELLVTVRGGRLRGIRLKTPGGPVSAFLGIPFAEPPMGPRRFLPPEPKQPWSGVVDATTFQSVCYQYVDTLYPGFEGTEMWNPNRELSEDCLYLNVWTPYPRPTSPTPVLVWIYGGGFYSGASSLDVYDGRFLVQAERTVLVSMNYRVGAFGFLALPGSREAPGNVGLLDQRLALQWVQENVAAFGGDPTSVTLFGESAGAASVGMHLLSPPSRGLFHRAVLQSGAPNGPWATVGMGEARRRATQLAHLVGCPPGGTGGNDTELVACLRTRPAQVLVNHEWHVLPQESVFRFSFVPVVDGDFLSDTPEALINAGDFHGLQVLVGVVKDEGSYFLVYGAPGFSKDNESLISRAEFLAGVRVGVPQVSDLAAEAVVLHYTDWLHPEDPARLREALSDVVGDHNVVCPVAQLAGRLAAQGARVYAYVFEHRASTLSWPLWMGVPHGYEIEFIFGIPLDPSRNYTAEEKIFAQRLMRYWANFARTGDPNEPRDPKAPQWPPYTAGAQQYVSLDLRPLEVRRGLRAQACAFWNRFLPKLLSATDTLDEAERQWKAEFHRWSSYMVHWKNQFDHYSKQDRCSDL
Compound,outcome,Potency,"activity change, negative = inhibition"
CO/N=C1\CN(c2nc3c(cc2F)c(=O)c(C(=O)O)cn3C2CC2)CC1CN (stereo not given),inactive,–,–
OCc1cc(C(O)CNCCCCCCOCCCCc2ccccc2)ccc1O (stereo not given),–,inactive,–
OC[C@@H](O)[C@H](O)[C@@H](O)[C@@H](O)CO,–,inactive,–
O=C1OC[C@H](Cc2cccc(O)c2)[C@H]1Cc1cccc(O)c1,–,inactive,–
CCCCCCCCCCCCCC=O,–,–,-0.486% [at 10.5 µM] (inactive)
CCOc1ccc2ccccc2c1C(=O)N[C@@H]1C(=O)N2[C@@H]1SC(C)(C)[C@@H]2C(=O)O,–,inactive,–
O=C(OCC(O)CO)c1ccccc1Nc1ccnc2cc(Cl)ccc12 (stereo not given),–,inactive,–
COC(=O)CSc1cc(N=c2sc(=O)n3n2CCCC3)c(F)cc1Cl,–,inactive,–
O=C(O)c1cccnc1Nc1cccc(C(F)(F)F)c1,–,inactive,–
O=C(OCCN1CCOCC1)c1cccnc1Nc1cccc(C(F)(F)F)c1,–,inactive,–
O=C(OCCc1ccccc1)c1ccccc1,–,inactive,–
Cc1ccc(O)c([C@H](CCN(C(C)C)C(C)C)c2ccccc2)c1,–,inactive,–
Cc1ncc([N+](=O)[O-])n1CC(C)O (stereo not given),–,inactive,–
Cc1ccc(C(=O)C(C)CN2CCCCC2)cc1 (stereo not given),–,inactive,–
COc1ccc(C(=O)c2ccc(OC)cc2O)c(O)c1,–,inactive,–
COC(=O)CC(C)=O,–,inactive,–
O=C(/C=C/c1ccccc1)OCCc1ccccc1,–,inactive,–
O=C(c1ccc(F)cc1)C1CCN(CCn2c(=O)[nH]c3ccccc3c2=O)CC1,–,inactive,–
COc1cc2nc(N3CCN(C(=O)C4CCCO4)CC3)nc(N)c2cc1OC (stereo not given),–,inactive,–
CCOC(=O)C1=NN(c2ccc(Cl)cc2Cl)C(C)(C(=O)OCC)C1 (stereo not given),–,inactive,–

Compound,outcome,Potency,"activity change, negative = inhibition"
CO[C@@H]1[C@@H](O[C@@H]2O[C@H](C)[C@@H](O[C@H]3C[C@@](C)(O)[C@@H](O)[C@H](C)O3)[C@H](N(C)C)[C@H]2O)[C@@H](CC=O)C[C@@H](C)[C@@H](O[C@@H]2CC[C@H](N(C)C)[C@@H](C)O2)/C=C/C=C/C[C@@H](C)OC(=O)C[C@H]1OC(C)=O,–,inactive,–
OCc1c[nH]c2ccccc12,–,inactive,–
CCCCCCC(C)Nc1ccc(Nc2ccccc2)cc1 (stereo not given),–,inactive,–
CC(=O)Oc1cccc(C)c1,–,inactive,–
C=CC(=O)NCOCC(C)C,–,inactive,–
Cc1cccc(C)c1NC(=O)c1cc(S(N)(=O)=O)c(Cl)cc1O,–,inactive,–
COC(/C=C(\C)CCC=C(C)C)OC,–,inactive,–
C[N+](C)(CCOc1ccccc1)Cc1cccs1,–,inactive,–
C=C[Si](C)(C)O[Si](C)(C)C=C,–,inactive,–
COc1c(Br)cc(Br)c(C)c1Br,–,inactive,–
CC(C)(C)N(CCO)CCO,–,inactive,–
CCCCc1ccc2c(n1)[C@@H](c1ccc(OC)cc1C[C@H](C)C(=O)O)[C@H](C(=O)O)[C@H]2c1ccc2c(c1)OCO2,–,inactive,–
CC[C@H]1O[C@]2(CC[C@@H]1C)C[C@@H]1C[C@@H](C/C=C(\C)C[C@@H](C)/C=C/C=C3\CO[C@@H]4[C@H](O)C(C)=C[C@@H](C(=O)O1)[C@]34O)O2,–,inactive,–
CC1=CC[C@@]23C[C@@H]1C(C)(C)[C@@H]2CC[C@H]3C,–,inactive,–
COc1ccc(NS(=O)(=O)c2ccc(N)cc2)nn1,–,inactive,–
CC(C)(C)c1cc(CCC(=O)NN)cc(C(C)(C)C)c1O,–,inactive,–
CCOc1ccc2[nH]cc(C(=O)NCc3ccccc3)c(=O)c2n1,–,inactive,–
Brc1cc2ccccc2c2ccccc12,–,inactive,–
CCCCOCC,–,inactive,–
COc1cc(C(C)=O)ccc1OCCCN1CCC(c2noc3cc(F)ccc23)CC1,–,inactive,–
